# In the supplement of paper PMC10981050:
# Where a name gives a salt, the structure may show the parent alone.
# Test system: MARIMO
# Experiment: cell viability relative to vehicle control; higher = less cytotoxic
# Details: 10 µM; SRSF2 genotype: SRSF2 wt/wt
# Procedure, shortened: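 Four leukaemia lines, as CRISPR-edited mutant clones and isogenic wild-type clones, were tested against Selleck bioactive, kinase and epigenetic probe libraries after removal of identity-inconsistent compounds. Cells were exposed to a single 10 µM dose for 48 h, and CellTiter-Glo luminescence was then read. Viability was calculated relative to the on-plate vehicle control.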
row,Structure (SMILES),cell viability [%]
1,CCCSc1nc(N[C@@H]2C[C@H]2c2ccc(F)c(F)c2)c2nnn([C@@H]3C[C@H](OCCO)[C@@H](O)[C@H]3O)c2n1 [Ticagrelor],86.5
2,O=[N+]([O-])c1cn2c(n1)OC[C@@H](OCc1ccc(OC(F)(F)F)cc1)C2,101
3,Cn1cncc1[C@@](N)(c1ccc(Cl)cc1)c1ccc2c(c1)c(-c1cccc(Cl)c1)cc(=O)n2C [Tipifarnib (Zarnestra)],32.9
4,CCN1CCN(C(=O)N[C@@H](C(=O)N[C@@H]2C(=O)N3C(C(=O)O)=C(CSc4nnnn4C)CS[C@H]23)c2ccc(O)cc2)C(=O)C1=O [Cefoperazone (Cefobid)],101
5,C[C@]1(O)C[C@@H](c2nc(-c3ccc4ccc(-c5ccccc5)nc4c3)c3c(N)nccn32)C1 [OSI-906 (Linsitinib)],40.8
6,O=c1c(O)c(-c2ccc(O)c(O)c2)oc2cc(O)ccc12 [Fisetin (Fustel)],100
7,CC1(C)[C@@H](O)CC[C@]2(C)[C@H]3C(=O)C=C4[C@@H]5C[C@@](C)(C(=O)O)CC[C@]5(C)CC[C@@]4(C)[C@]3(C)CC[C@@H]12 [Enoxolone (Glycyrrhetin)],105
8,OCCN1C[C@H](O)[C@@H](O)[C@H](O)[C@H]1CO [Miglitol (Glyset)],102
9,CC(OC(=O)OC1CCCCC1)OC(=O)C1=C(CSc2nnnn2CCN(C)C)CS[C@@H]2[C@H](NC(=O)Cc3csc(N)n3)C(=O)N12 (stereo not given in full) [Cefotiam Hexetil Hydrochloride],94.9
10,COc1ccc(-c2nc(-c3cc(C(F)(F)F)cc(C(F)(F)F)c3)n(Cc3ccc(C(N)=O)cc3)c2-c2ccc(OC)cc2)cc1 [Apoptozole],88.9
